ATXN viability – viability counter-screen for ATXN expression inhibitors; S2 cells (HEK-293 line with an ATXN2-luciferase reporter) viability, CellTiter-Fluor protease fluorescence, 24 h; Potency, µM (top dose mostly 56.7 µM), actives largely listed as cytotoxic; 400,000 compounds, 0.49% hits; AID 651635; also: nearly all actives have a fitted effect of over 40% in size
ATXN2 expr inh – ATXN2 expression inhibition; HEK-293 ATXN2-luciferase reporter, luminescence, 24 h; Potency, µM (top dose mostly 57 µM), usual class: inhibitors; 360,000 compounds, 0.72% hits; also: nearly all actives have a fitted effect of over 55% in size
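ATXN2-luciferase reporter cells (luciferase flanked by upstream and downstream ATXN2 gene portions) were treated 24 h at 37 °C with compounds at up to 57 uM. SteadyGlo luminescence gave expression; GF-AFC fluorescence gave viability.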
TGFb inhibitor – blocks TGF-b signaling. HepG2 CAGA-GFP TGF-b/SMAD3 reporter, GFP fluorescence, 18 h; TGF-beta stimulated, 500 pg/mL final. 410,000 compounds, 1.2% hits. Potency, µM (doses to about 46.1 µM), hits mostly inhibitors; also: nearly all actives have a fitted effect of over 65% in size
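HEPG2 CAGA-GFP, 1000 cells/well; 2 h settle, 37 C; cpd via pin tool; TGF-b 500 pg/mL final; 18 h, 37 C; GFP imaging ex488/em500-530; %Activity normalised to -TGF-b and +DMSO controls; CRC fit, curve class.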
HepG2 tox – kills HepG2 cells in TGF-b inhibitor counter-screen; HepG2 CAGA-GFP viability, ATP luminescence, 18 h; 410,000 compounds, 0.76% hits; Potency, µM (doses to about 46.1 µM), most hits filed as cytotoxic; AID 588856
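HepG2 CAGA-GFP cells (1000/well, DMEM with 1% FBS) received compound, then TGF-beta at 500 pg/mL final, and were incubated 18 hours at 37 degrees C. Viability was read by CellTiter-Glo luminescence. Media-only wells were set as complete cell-killing and DMSO as no toxicity.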
12-LOX inh – ALOX12 (human) lipoxygenase inhibition; P18054; purified 12hLO, xylenol orange hydroperoxide absorbance; Potency, µM (series often up to 108 µM), usual class: inhibitors; 580,000 compounds, 1.1% hits
Target sequence (P18054 whole entry, looked up): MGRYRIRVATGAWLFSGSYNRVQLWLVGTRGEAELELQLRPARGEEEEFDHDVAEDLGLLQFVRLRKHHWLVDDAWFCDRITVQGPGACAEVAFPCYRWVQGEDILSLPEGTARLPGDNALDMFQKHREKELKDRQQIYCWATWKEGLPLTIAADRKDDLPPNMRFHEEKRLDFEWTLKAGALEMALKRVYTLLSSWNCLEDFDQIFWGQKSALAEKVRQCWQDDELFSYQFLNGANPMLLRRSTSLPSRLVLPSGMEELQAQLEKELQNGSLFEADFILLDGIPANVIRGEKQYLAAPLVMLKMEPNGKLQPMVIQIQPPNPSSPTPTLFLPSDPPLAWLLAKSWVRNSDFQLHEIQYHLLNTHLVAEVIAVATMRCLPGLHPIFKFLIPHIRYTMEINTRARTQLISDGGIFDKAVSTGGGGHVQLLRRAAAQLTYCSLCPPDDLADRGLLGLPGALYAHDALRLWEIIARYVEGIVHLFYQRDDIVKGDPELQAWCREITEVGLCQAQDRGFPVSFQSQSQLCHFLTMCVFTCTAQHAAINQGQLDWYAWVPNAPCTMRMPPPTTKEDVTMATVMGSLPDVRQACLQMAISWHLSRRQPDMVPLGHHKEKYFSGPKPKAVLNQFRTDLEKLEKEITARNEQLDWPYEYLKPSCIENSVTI
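Purified human 12hLO at 150 nM in 25 mM Hepes, 0.01% Triton X-100, pH 7.0, preincubated 15 min at room temperature with compound. Reaction started with 40 uM arachidonic acid, 30 min at room temperature. Hydroperoxide measured by Fe-xylenol orange, 573/405 nm absorbance ratio.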
Numbers stand for hits; 0 = inactive; ? = inconclusive; - = no result given; ! = repeats disagree. A selection: hits, their analogues and other compounds. The true share with any hit is near 2.7%. Calls follow the shape of the dose curve; as a rule, active = well fitted curve in the direction sought with a large enough effect; inconclusive = small, poorly fitted or top-dose-only effect, or another doubt; inactive = no such curve, though single readings can be large; an effect the other way counts as inactive or inconclusive.

SMILES | ATXN viability | ATXN2 expr inh | TGFb inhibitor | HepG2 tox | 12-LOX inh
O=C(Cn1c(=O)c2c(ncn2Cc2ccccc2)n(Cc2ccccc2)c1=O)Nc1ccccc1F | - | - | - | - | 0
O=c1c(Cl)c(Cl)cnn1Cc1ccccc1Cl | 10µM | 8.91µM | ? | 0 | 0
COc1ccc2nc(NC(=S)NC(=O)c3ccco3)sc2c1 | ? | - | 0 | 0 | 0
O=C(Cc1cccs1)N1CCC(Oc2ccccc2)C1 (centres undefined) | - | - | - | - | 50µM
CCCCN(CCCC)c1cc(F)nc(N)n1 | - | - | - | - | 0
COc1cc(-c2ccc(C)cc2)nc2ccc(C(=O)N3CCCC3)cc12 | - | - | - | - | 0
Cc1ccc(C(=O)OCC(=O)c2cc(C)n(CC3CCCO3)c2C)cc1 (centres undefined) | 0 | 0 | 0 | 0 | 0
Cc1ccc(C)c(S(=O)(=O)N2CCc3ccccc32)c1 | - | - | - | - | 0
O=C(O)c1ccc(NCc2cccnc2)cc1 | 0 | 0 | 0 | 4µM | ?
COc1ccc(N2C(=O)CN(C3CCCCC3)[C@H]3CS(=O)(=O)C[C@H]32)cc1 | - | - | - | - | 10µM
COc1cccc(C(=O)N2CC(c3nnc(-c4ccc(C)cc4)o3)C3(CCOCC3)C2)c1C (centres undefined) | - | - | - | - | 0
O=c1c(Cl)c(Cl)cnn1Cc1nnc(-c2ccc(Cl)cc2)o1 | ? | ? | 12.6µM | 11.2µM | 0
O=C(Nc1oc2ccccc2c(=O)c1-c1ccc(F)cc1)c1cccc([N+](=O)[O-])c1 | - | - | - | - | 0
CCc1c(C)c2ccc(OCC(=O)c3ccccc3)cc2oc1=O | - | - | - | - | 0
CCCc1noc(-c2ccn3c(CNC(=O)c4ccccc4F)nnc3c2)n1 | - | - | - | - | 50µM
O=C(Cc1cccs1)Nc1nc2c(s1)CCCC2 | 0 | 0 | 0 | 0 | 0
O=C1N/C(=N/N=C/c2ccccc2O)SC1Cc1ccc(F)cc1 (centres undefined) | ? | 8.9µM | ? | 0 | 0
COc1ccc(CC2S/C(=N/N=C/c3ccccc3O)NC2=O)cc1 (centres undefined) | ? | ? | 7.9µM | 0 | 0
CC(=C\c1ccccc1)/C=C1/SC(=S)N(CCCC(=O)O)C1=O | 0 | ? | 0 | 0 | 0
Cn1c(=O)c2c(nc(NCc3ccco3)n2C/C=C/c2ccccc2)n(C)c1=O | ? | ? | 4µM | 0 | 0
FC(F)(F)c1ccccc1/C=N/NC(=S)NCc1ccccc1 | - | - | - | - | 40µM
CC(Nc1nc(-c2ccc3c(c2)NC(=O)CO3)cs1)c1ccccc1 (centres undefined) | 0 | 0 | ? | 0 | ?
O=C1/C(=C\c2cc(Cl)c(O)c(Cl)c2)SC(=S)N1Cc1ccccc1 | 0 | ? | 0 | 11.2µM | 0
C[C@H](O)[C@@H]1CN2CCc3c([nH]c4ccc(-c5ccc6c(c5)OCO6)cc34)[C@@H]2C[C@@H]1N(C)C(=O)Nc1cc(Cl)cc(Cl)c1 | 15.8µM | 20µM | ? | 0 | 0
Cc1cc2cc(NS(=O)(=O)c3ccccc3F)ccc2[nH]1 | - | - | - | - | 0
SMILES | ATXN viability | ATXN2 expr inh | TGFb inhibitor | HepG2 tox | 12-LOX inh
CCCC(=O)Nc1nc2ccc(OC)cc2s1 | 0 | 0 | 0 | 0 | 0
COc1ccc(OC)c(CN(C(=O)c2ccc(F)cc2)C2CC2)c1 | - | - | - | - | 0
CN1CCN(C(=O)CN2C(=O)c3cccnc3Oc3ccc(Cl)cc32)CC1 | - | - | - | - | 0
O=C(N/N=C/c1ccc([N+](=O)[O-])o1)c1sc2ccccc2c1Cl | 32µM | - | ? | 0 | 0
CCCCCCn1c(=O)n2n(c1=O)[C@@H]1CN(S(=O)(=O)c3ccc(C)cc3)C[C@]1(O)[C@@H](OC(=O)NCc1ccccc1F)C2 | - | ? | 12.6µM | 7.94µM | 0
CCCCOc1c(Cl)cc(C(=O)N(Cc2ccc(C)o2)C2CCS(=O)(=O)C2)cc1Cl (centres undefined) | ? | 0 | ? | 0 | 0
COc1cc(CC(=O)Nc2cc(S(=O)(=O)N3CCCCC3)ccc2C)cc(OC)c1OC | - | - | - | - | 22µM
CCOc1cc(C(=O)N(C)Cc2cc3cc(OC)ccc3[nH]c2=O)cc(OCC)c1OCC | 0 | 0 | 0 | 0 | 2µM!
O=C(/C=C/c1cccs1)c1cc(Br)ccc1OC(=O)N1CCOCC1 | 0 | ? | 0 | 11µM | 0
Cc1ccc(/C=C2\CCOC2=O)cc1 | 0 | 0 | 0 | 0 | 0
Oc1ccc(Nc2nc(-c3ccc(Cl)cc3)nc3ccccc23)cc1 | - | - | ? | 14µM | 0
C=C(C)C1CC=C(C)/C(=N/O)C1 (centres undefined) | - | - | - | - | 0
COc1ccc(C(=O)/C=C/c2c(C)cc(C)cc2C)cc1 | - | - | - | - | 0
Fc1ccc(-[n+]2nc(Nc3ccccc3)sc2-c2c3ccccc3cc3ccccc23)cc1 | 11µM | 25µM | 11µM | 11µM | ?
CC(C)n1nc(C(=O)Nc2ccc(S(=O)(=O)C(F)F)cc2)c2ccccc2c1=O | - | - | - | - | 0
COc1cccc(CCC(=O)N2CCC3(CC2)NC(=O)N(c2cccc(F)c2)N3)c1 | - | - | - | - | 5.62µM
CCCCOc1cc(NCc2ccccc2)c2ncn(C(C)C)c2c1 | ? | 0 | 18µM | 0 | ?
CC(C)(C)NS(=O)(=O)c1ccc(N2C(=O)c3ccccc3C2=O)cc1 | - | - | 0 | 0 | 0
O=C1COc2ccc(-c3csc(NCC4CCCO4)n3)cc2N1 (centres undefined) | 0 | 0 | 0 | 0 | 45µM
NS(=O)(=O)c1ccc(NC(=O)CN2C(=O)COc3ccc(Cl)cc32)cc1 | 0 | 0 | 0 | 0 | 45µM
O=C1COc2ccc(-c3ccoc3)nc2CN1Cc1ccc(C(F)(F)F)cc1 | - | - | - | - | 40µM
O=C(Nc1ccc2c(c1)OCCO2)c1cc2cc(Br)ccc2[nH]1 | - | - | - | - | 14µM
Cc1cc(O)c2ccccc2c1O | ? | 8.9µM | - | - | -
Cc1cc(=O)n(Cc2ccccc2)c(O)c1C#N | 0 | 0 | 0 | 0 | 18µM
Cc1ccc(CN2CCCN(CC(=O)N3CCCCC3C)S2(=O)=O)cc1 (centres undefined) | - | - | - | - | 0
SMILES | ATXN viability | ATXN2 expr inh | TGFb inhibitor | HepG2 tox | 12-LOX inh
Cc1ccc(-n2cccc2C=O)cc1C | - | - | - | - | 0
Cc1ccc(S(=O)(=O)N2CCCc3cc(NS(=O)(=O)c4cccc(Cl)c4)ccc32)cc1 | ? | ? | 10µM | 0 | 0
O=C(Nc1nnc(C2CC2)s1)c1cc(=O)[nH]c2ccccc12 | - | - | - | - | 0
CCOc1ccc(NC(=O)COc2ncnc3ccccc23)c([N+](=O)[O-])c1 | - | - | - | - | 0
O=C(Nc1ccccc1)c1nn(-c2ccccc2)c(=O)cc1C(F)(F)F | 0 | 0 | 0 | 0 | 0
CCOc1ccc(NC(=O)Cn2c(-c3ccccc3)nc(C)cc2=O)cc1 | - | - | - | - | 0
CCCCC[C@@H](C)N1C[C@H](COCc2ccccc2)Oc2cc(N3CC[C@H](N(C)C)C3)ccc2S1(=O)=O | 25µM | ? | - | - | 0
O=C(O)Cc1cccc2c(=O)cc(-c3ccccc3)oc12 | 0 | 0 | 0 | 0 | 0

Screening results deposited in PubChem by National Center for Advancing Translational Sciences (NCATS).
